Only some compounds are listed: those with a hit (about 3.4% of all), similar ones and a draw of the others.
NPSR antag = neuropeptide S receptor (human) antagonism, cAMP | Q6W5P4 | CHO-NPSR cells, cAMP TR-FRET, antagonist mode | Potency, µM (titrated, usually from 38.3 µM), for the others: at the highest dose activity change, negative = inhibition, most hits filed as inhibitors | 220,000 tested, 1% active | AID 1461; note: potency is the fitted concentration of half-maximal effect; % is set by controls: 0 for no effect and ±100 for the full control effect; nearly all actives have a fitted effect of over 50% in size
IMPase Li cell = IMPase inhibition in cells with lithium potentiation | CHO-M1 cells, IP1 TR-FRET (IP-One), carbachol + lithium | Potency, µM (series often up to 59.4 µM), without a hit: at the highest dose activity, negative = IMPase inhibition, actives largely listed as inhibitors | 210,000 tested, 0.35% active | AID 1457;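 note: IP1 builds up when IMPase is blocked and the TR-FRET signal falls; potency is the fitted concentration of half-maximal effect; plate controls were basal vehicle for no effect and high inhibitor control for full effect; nearly all actives have a fitted effect of over 50% in size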
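Test compounds were applied to CHO-M1 cells previously cultured for 16–30 h at 2000 per well. A small lithium amount accompanied them; after 30 min at 37C, IP1 was quantified by TR-FRET.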
HTT aggregate = inhibitors of mutant huntingtin aggregate formation in PC12 cells; PC12 HttQ103-GFP aggregates, Acumen cytometry, 40 h; Potency, µM (highest dose often 46.1 µM), for the others: top-dose activity change, negative = inhibition, hits mostly inhibitors; 220,000 tested, 1.1% active; note: potency is the fitted concentration of half-maximal effect; % is set by controls: 0 for no effect and ±100 for the full control effect; nearly all actives have a fitted effect of over 60% in size
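Aggregates are detected as GFP objects 1–25 µm with signal 6 STDEV over background in lysates of induced PC12 cells. These carry Huntingtin exon 1 with 103 glutamines fused to GFP under an ecdysone promoter; compounds titrated.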
PNC inhibitor = inhibitors of perinucleolar compartment assembly; PC3M PTB-GFP, PNC prevalence imaging, 16 h; active compounds read low; activity change (PNC), negative = inhibition, % at 10 µM; 140,000 tested, 3.1% active;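 active = readout at or below -70, meaning at least 70% loss of cells showing the perinucleolar compartment, a nuclear body marking cancer cells; inconclusive = readout between -30 and a set limit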;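 note: plate controls were DMSO wells for no effect and camptothecin positive control wells for full effect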
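Compounds are pinned in duplicate onto adhered PC3M cells stably expressing GFP-tagged PTB and incubated 16 h at 37 C. Cells are then fixed, nuclei stained with Hoechst, and PNC-positive cells counted.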
IMPase cell inh = cell-permeable inhibitors of inositol monophosphatase (IMPase). P97697. CHO-M1 cells, IP1 accumulation, HTRF TR-FRET ratio. inhibition (IP1 accumulation), % at 46.1 µM. 120,000 tested, under 10 active. AID 901; active = well fitted curve in the direction sought with a large enough effect in the signal ratio, not every such curve was filed as active; inconclusive = small, poorly fitted or top-dose-only effect, or a change in a side signal; inactive = no such curve, though single readings can be large or run the other way; the % refers to the signal ratio;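 note: cells stimulated with carbachol in lithium chloride buffer; plate controls were DMSO basal wells for no effect and reference inhibitor wells for full effect; higher means more IMPase inhibition seen as more IP1 and lower FRET ratio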
Target sequence (P97697 whole entry, looked up): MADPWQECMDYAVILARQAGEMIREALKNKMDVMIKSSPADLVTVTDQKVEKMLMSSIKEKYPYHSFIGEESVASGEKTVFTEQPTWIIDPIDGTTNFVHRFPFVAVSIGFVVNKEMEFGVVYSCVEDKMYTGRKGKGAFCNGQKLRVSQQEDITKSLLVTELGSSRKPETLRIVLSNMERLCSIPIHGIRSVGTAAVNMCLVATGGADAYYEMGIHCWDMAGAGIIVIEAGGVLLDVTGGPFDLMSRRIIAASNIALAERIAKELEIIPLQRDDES
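Carbachol-driven Gq signalling in CHO-M1 cells (2000/well) generates IP1. Compounds that block IMPase raise IP1 and so reduce the FRET signal from Eu-anti-IP1 and d2-IP1 after a 10 min room-temperature lysis.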
HTT ATP protect = cytoprotection in Huntington HTT-Q103 PC12 cell model; PC12 HTT-Q103 induced, cytoprotection, ATP luminescence, 40 h; Potency, µM (series often up to 56.4 µM), without a hit: cytoprotection (ATP increase), most hits filed as activators; 230,000 tested, 0.14% active; AID 1471; note: potency is the fitted concentration of half-maximal effect; % of control where 0% means no effect; nearly all actives have a fitted effect of over 45% in size
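PC12 cells with ecdysone-inducible HTT exon 1 Q103-GFP, induced with 100 nM tebufenozide and co-treated with library compounds in a dose series (1536-well, 1500 cells/well). Cytoprotection read as ATP content by ATPlite luminescence.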
Active calls of the source: *; ? = inconclusive; . = no result shown; [ ] = remark or other dose. Unless noted, calls come from the whole dose curve; as a rule, active = well fitted curve in the direction sought with a large enough effect; inconclusive = small, poorly fitted or top-dose-only effect, or another doubt; inactive = no such curve, though single readings can be large; an effect the other way counts as inactive or inconclusive.

SMILES	NPSR antag	IMPase Li cell	HTT aggregate	PNC inhibitor	IMPase cell inh	HTT ATP protect
CN(C)CCCNc1c2c(nc3ccc(Cl)cc13)CCCC2	.	8.4%	.	.	.	?
CCc1cccc(NC(=O)Cn2c(=O)oc3cc(S(=O)(=O)N4CCOCC4)ccc32)c1	1.0%[46.1 µM]	3.9%[38.3 µM]	2.24µM*	0.4	3.6	-106.8%
CCCN1CCc2cccc3c2[C@@H]1Cc1ccc(O)c(O)c1-3	.	.	.	.	2.8	5.7%[1.9 µM]
COc1ccc(-c2cc(-c3ccccc3)[n+](C)c(-c3ccccc3)c2)cc1	-9.9%	23.0%	7.08µM*	.	.	-54.0%[10 µM]
NC(N)=NN=C(/C=C/c1ccc([N+](=O)[O-])o1)/C=C/c1ccc([N+](=O)[O-])o1	.	.	10µM*	.	.	-99.2%
O=C(c1ccccc1)[C@H]1[C@H](c2ccccc2[N+](=O)[O-])N1C1CCCCC1 (some centres not stated)	.	-1.2%	.	.	.	-1.5%[10 µM]
C=C1C(=O)O[C@H]2C[C@@H](C)[C@@H]3C=CC(=O)[C@@]3(C)C[C@H]12	-27.2%	.	?	.	.	43.5%[10 µM]
O=C(N1CCOCC1)C1(c2ccccc2)CCNCC1	.	1.4%	.	.	.	13.6%[10 µM]
CC(=O)OC1=CC2=CC[C@H]3[C@H]4CCC(=O)[C@@]4(C)CC(=O)[C@]3(S)[C@]2(C)CC1	.	8.7%	.	.	.	19.0%[10 µM]
CCCCCCOc1ccc(CN2CCN(CCO)CC2)cc1	12.3%[46.1 µM]	17.3%[38.3 µM]	0.4%	18.8	4.9	-35.1%
c1ccc2cc(C3N4CCCN34)ccc2c1 (configuration not stated)	13.2%	-5.9%	8.7%	.	.	3.98µM*
Cc1cccc(N2C(=O)NC(=O)/C(=C/c3ccc([N+](=O)[O-])o3)C2=O)c1	-3.0%	-3.7%	?	-20.8	.	-0.7%[10 µM]
CC1(C)N=C(N)N=C(N)N1c1cccc(C(=O)Nc2ccc(S(=O)(=O)F)cc2)c1	.	0.4%	.	.	.	-9.8%[10 µM]
CCC(C(=O)O)C1CCC(C)C(C(C)C(O)C(C)C(=O)C(CC)C2OC3(C=CC(O)[C@@]4(CC[C@](C)(C5CC[C@@](O)(CC)C(C)O5)O4)O3)C(C)CC2C)O1 (some centres not stated)	.	-3.6%	1.41µM*	.	.	-307.8%
O=C1C=C2C=C[C@H]3C[C@]2(O1)[C@@H]1CCCCN13	16.1%	-4.8%	.	19.2	.	.
Cc1cc([N+](=O)[O-])c2ccccc2[n+]1[O-]	10µM*	.	?	.	.	-63.6%[10 µM]
CC(c1ccc(F)cc1)n1cc(C(=O)NCc2ccc3c(c2)OCO3)nn1 (configuration not stated)	-14.5%[46.1 µM]	.	3.6%	-89.7*	3.6	-15.3%
O=C(Cc1ccccc1)Oc1cccc(N2C(=O)CCC2=O)c1	-18.8%[46.1 µM]	11.8%[38.3 µM]	-19.0%[9.22 µM]	-99.6*	-1.6	-3.2%
COc1cc2c(cc1OC)[C@@]13CCN4CC5=CCO[C@H](CC(=O)O)[C@@H]([C@H]1N2)[C@H]5C[C@H]43	.	3.0%	.	.	.	0.2%[10 µM]
CC[C@H]1[C@@H]2C[C@@H]3[C@@H]4N(C)c5ccccc5[C@@]45C[C@@H]([C@H]2[C@@H]5O)N3[C@@H]1O	.	.	.	.	.	-7.0%
CCCC/C(=N\O)c1c[nH]c2ccccc12	2.3%[46.1 µM]	12.6%[38.3 µM]	10.8%	-80.9*	-4.4	-12.2%
Cc1cc(OC(=O)c2ccco2)c2c3c(c(=O)oc2c1)CCCC3	-12.0%[46.1 µM]	7.6%[38.3 µM]	12.6µM*	30.2	13.9	-82.1%
CNc1ccc2oc(C[C@H]3O[C@@]4(CC[C@H]3C)O[C@H]([C@H](C)C(=O)c3ccc[nH]3)[C@H](C)C[C@H]4C)nc2c1C(=O)O	7.94µM*	-14.4%	?	.	.	-65.6%[10 µM]
C=C1C(=O)O[C@@H]2C[C@@H](C)[C@@H]3C=CC(=O)[C@@]3(C)[C@@H](OC(=O)CC(=O)O[C@H]3[C@@H]4C(=C)C(=O)O[C@@H]4C[C@@H](C)[C@@H]4C=CC(=O)[C@]43C)[C@H]12	?	.	0.631µM*	.	.	-97.5%[10 µM]
Cc1ccc(C)c(OCC(=O)N2CCCN(C)CC2)c1	27.7%	0.7%	28.5%	-112.3*	3.6	1.6%[1.9 µM]
CN1CCC[C@@H]1c1cccnc1.O=C(O)c1ccccc1O.O=C([OH2+])c1ccccc1O.O=C([OH2+])c1ccccc1O.O=C([OH2+])c1ccccc1O.[Cu]	.	-18.3%	.	.	.	-9.1%[10 µM]
Nc1ccc(Br)cc1C(=O)c1ccccc1	1.1%	-5.2%	-2.9%	.	.	-24.4%
CC(=O)c1ccc2c(c1)C1C(Cl)C(Sc3ccccc3[N+](=O)[O-])CC1C(c1ccccc1)N2 (configuration not stated)	?	101.1%	-7.2%	-96.5*	?	14.3%[10 µM]
CCN1C(=O)/C(=C/c2ccc3c(c2)CCN3CCCCl)C(=O)NC1=S	-53.5%	49.7%	-23.3%	-99.4*	.	1.3%[10 µM]

Screening results: PubChem, National Center for Advancing Translational Sciences (NCATS)
